Bioassay records: PubChem, National Center for Advancing Translational Sciences (NCATS)
MCF10A rereplic = inducers of DNA re-replication in MCF 10A breast cells | MCF 10A DNA re-replication, Hoechst nuclear intensity, 48 h | 2.9% of 350,000 active | Potency, µM (highest dose often 46.1 µM), most hits filed as activators; further: nearly all actives have a fitted effect of over 50% in size
Giardia killer = Giardia lamblia killing; activity change, % at 7.66 µM, hits read low; 0.15% of 340,000 active; Giardia lamblia trophozoite viability; in the data active means activity change below about -80%; inconclusive means between about -30% and that limit;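 further: parasites exposed to compound for two days anaerobically before the ATP read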
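Killing of trophozoites was scored by loss of ATP luminescence after a 48 hrs anaerobic exposure to compounds at 37 deg C, using 100 cells per well.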
uPA surface inh = inhibitors of cell surface uPA generation | cell surface uPA generation assay, qHTS | Potency, µM (titrated, usually from 38.3 µM), usual class: inhibitors | 0.31% of 330,000 active | AID 540303; active means well fitted inhibition curve with a large enough effect; inconclusive means small, poorly fitted or top-dose-only effect; inactive means no such curve, though single readings can be large or run the other way; tested in mouse RAW 264.7 cells; further: nearly all actives have a fitted effect of over 55% in size
SW480 rerep = induces DNA re-replication in SW480 colon adenocarcinoma cells; AID 624297; SW480 DNA re-replication, Hoechst DNA content imaging, 48 h; 1.8% of 340,000 active; Potency, µM (titrated, usually from 46.1 µM), actives largely listed as activators; further: nearly all actives have a fitted effect of over 55% in size
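Treated cells incubate 48 hr (37 C, 5% CO2), are stained 40 min with Hoechst, and nuclear fluorescence is enumerated; a rise in nuclei with high DNA signal marks re-replication.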
A number is an active result; [ ] = another dose, or the depositor's remark. Rows were chosen to be rich in hits. Some 4.3% of all compounds tested hit in one or more screens of this group. Unless noted, the call rests on the fitted dose curve; in most records, active means well fitted activation curve with a large enough effect; inconclusive means small, poorly fitted or top-dose-only effect; inactive means no such curve, though single readings can be large or run the other way.

O=C1/C(=C/c2ccncc2)SC(=S)N1C1CCS(=O)(=O)C1 (centres undefined) was read as MCF10A rereplic 21µM, Giardia killer inactive, uPA surface inh inactive and SW480 rerep inactive.
COc1ccccc1/C=C/C1(C(=O)NC2CCCC2)CC(=O)N1c1ccc(F)cc1 (centres undefined) was read as MCF10A rereplic inconclusive, Giardia killer inactive, uPA surface inh inactive and SW480 rerep 16µM.
Screening Cc1cc(C)cc(N(C(=O)c2csnn2)C(C(=O)NC(C)(C)C)c2ccncc2)c1 (centres undefined) returned MCF10A rereplic inactive, Giardia killer inactive, uPA surface inh inactive and SW480 rerep inactive.
CCOc1ccc(-n2c(SCC(=O)Nc3ccc(Br)cc3)nc3n[nH]c(C)c3c2=N)cc1 was read as MCF10A rereplic 15µM, Giardia killer inactive, uPA surface inh inactive and SW480 rerep inconclusive.
For Cc1ccccc1OCC(=O)NCC(=O)OCC(=O)c1ccc(-c2ccccc2)cc1 the results were Giardia killer inactive.
CN(C)/C=C/C(=O)c1ccc2noc(-c3ccccc3)c2c1 was read as MCF10A rereplic 20.6µM, Giardia killer inactive, uPA surface inh inactive and SW480 rerep inactive.
For Cc1ccc(-c2cc(C(=O)Nc3ccc(S(=O)(=O)Nc4cc(C)on4)cc3)c3ccccc3n2)c(C)c1 the results were MCF10A rereplic inconclusive, Giardia killer inactive, uPA surface inh inactive and SW480 rerep inactive.
COc1ccc(NC(=O)c2cc(-c3ccccc3)on2)cc1 was read as MCF10A rereplic inactive, Giardia killer inactive, uPA surface inh inactive and SW480 rerep inactive.
For CCOC(=O)[C@@H]1C(c2c(OC)cc(OC)cc2OC)=NO[C@@H]1C(=O)OCC the results were MCF10A rereplic inactive, Giardia killer inactive, uPA surface inh inactive and SW480 rerep inactive.
CCCCn1c(-c2nonc2N)nc2ccccc21 was read as MCF10A rereplic inconclusive, Giardia killer inactive, uPA surface inh inactive and SW480 rerep inconclusive.
N#Cc1ccc(NCC(=O)Nc2ccc(S(=O)(=O)N3CCCCC3)cc2)cc1 was read as MCF10A rereplic inactive, Giardia killer inactive, uPA surface inh inactive and SW480 rerep inconclusive.
For O=C(O)CSc1cc(C(=O)c2ccccc2O)cn2c(=O)c3c(-c4ccccc4)csc3nc12 the results were MCF10A rereplic 5.2µM, Giardia killer inactive, uPA surface inh inactive and SW480 rerep inconclusive.
For Cc1cc2c(C)cc(=O)oc2c2c1NCCC2 the results were MCF10A rereplic 12.6µM, Giardia killer inactive and SW480 rerep inconclusive.
`Cc1ccccc1C1CC(=O)NC2=C1C(=O)CCC2` (centres undefined) gave MCF10A rereplic inactive, Giardia killer inactive, uPA surface inh inactive and SW480 rerep inactive.
Screening Cc1ccc(S(=O)(=O)N(C)C)cc1NC(=S)NC(C)CCCC(C)C (centres undefined) returned MCF10A rereplic inconclusive, Giardia killer inactive, uPA surface inh inactive and SW480 rerep inactive.
`COc1ccc(-c2cn[nH]c2-c2ccc(OCc3ccc([N+](=O)[O-])cc3)cc2O)cc1` gave MCF10A rereplic 5.8µM, Giardia killer inactive, uPA surface inh inactive and SW480 rerep inconclusive.
`O=C(NCC1CCN(c2ccc(S(=O)(=O)N3CCOCC3)cc2)CC1)Nc1ccccc1` gave MCF10A rereplic inconclusive, Giardia killer inactive, uPA surface inh inactive and SW480 rerep inactive.
Screening CCCCn1c(N)c(N(CCOC)C(=O)COC(=O)COc2c(C)cc(C)cc2C)c(=O)[nH]c1=O returned MCF10A rereplic inactive, Giardia killer inactive, uPA surface inh inactive and SW480 rerep inactive.
For S=C(Nc1cccnc1)Nc1cccc2cnccc12 the results were MCF10A rereplic inactive, Giardia killer inactive, uPA surface inh inactive and SW480 rerep inactive.
`O=C(Cn1cnc2c(OCc3ccccc3)ncnc21)NCC1CCCO1` (centres undefined) gave MCF10A rereplic inactive, Giardia killer inactive, uPA surface inh inactive and SW480 rerep inactive.
O=C(N/N=C/c1c(O)ccc2ccccc12)c1cccnc1 was read as MCF10A rereplic inconclusive, Giardia killer inactive, uPA surface inh inactive and SW480 rerep 0.82µM.
`N#C/C(=C(/O)COC(=O)c1ccc(O)cc1)c1nc2ccccc2[nH]1` gave MCF10A rereplic inactive, Giardia killer inactive, uPA surface inh inactive and SW480 rerep inactive.
`Cc1ccc(NC(=O)CCn2c(=S)oc3ccccc32)cc1` gave MCF10A rereplic inactive, Giardia killer inactive, uPA surface inh inactive and SW480 rerep inactive.
O=c1[nH]c(CN2CCN(c3ccccc3)CC2)nc2scc(-c3ccccc3)c12 was read as MCF10A rereplic 5.17µM, Giardia killer inactive, uPA surface inh inactive and SW480 rerep inconclusive.
`O=C1[O][Bi][O]c2ccccc21` gave MCF10A rereplic inactive and SW480 rerep inactive.
For O=[N+]([O-])c1cc([N+](=O)[O-])c2oc(-c3ccccc3)c(Br)c2c1O the results were MCF10A rereplic inconclusive, Giardia killer inactive, uPA surface inh inactive and SW480 rerep inactive.
CC(=O)Oc1ccc(/C=C2/SC(=S)N(Cc3ccccc3)C2=O)cc1 was read as MCF10A rereplic 3.3µM, Giardia killer inactive, uPA surface inh inactive and SW480 rerep inactive.
Screening COc1ccc(OC)c(NC(=O)c2cnc(Nc3ccccc3OC)c3ccccc23)c1 returned MCF10A rereplic inactive, Giardia killer inactive, uPA surface inh inactive and SW480 rerep 3.26µM.
For O=C(NCc1ccccc1)[C@]1(C(F)(F)F)C[C@H](CCCO)CCCO1 the results were Giardia killer inactive.
Screening COc1ccc(C2CC(c3cccs3)=NN2C(=O)CCl)cc1OC (centres undefined) returned MCF10A rereplic 3.3µM, Giardia killer inactive, uPA surface inh inactive and SW480 rerep 2.1µM.
`CC(C)CC(=O)Nc1ccccc1N1CCN(c2ccc(F)cc2)CC1` gave MCF10A rereplic inactive, Giardia killer inactive, uPA surface inh inactive and SW480 rerep inactive.
For CCCc1cc(=O)oc2cc(C)cc(OCC(=O)NCCCN3CCCC3=O)c12 the results were MCF10A rereplic inactive, Giardia killer inactive, uPA surface inh inactive and SW480 rerep inconclusive.
For COc1ccc2c(c1)C(C)=CC(C)(C)N2S(=O)(=O)c1ccc(C)cc1 the results were MCF10A rereplic inconclusive, Giardia killer inactive, uPA surface inh inactive and SW480 rerep 13µM.
Screening Cc1ccc(CNC(=O)/C=C/c2ccc(S(=O)(=O)N3CCOCC3)cc2)cc1 returned MCF10A rereplic inconclusive, Giardia killer inactive, uPA surface inh inactive and SW480 rerep 0.82µM.
COc1ccc(-c2c(-c3ccc(O)cc3O)n[nH]c2C(F)(F)F)cc1 was read as MCF10A rereplic inconclusive, Giardia killer inactive, uPA surface inh inactive and SW480 rerep 12µM.
Screening CCc1nc2ccc(Cc3ccc4nc(CC)[nH]c4c3)cc2[nH]1 returned MCF10A rereplic inactive, Giardia killer inactive, uPA surface inh inactive and SW480 rerep 3.3µM.
